Bioassay records deposited in PubChem by National Center for Advancing Translational Sciences (NCATS).
Rows were chosen to be rich in hits. Some 21% of all compounds tested hit in one or more screens of this group.
Shiga toxin inh: blocks Shiga toxin action in Vero cells | Vero cells, Shiga toxin protein synthesis inhibition reporter | inhibition, % at 38.7 µM | hit rate 9.2% among 290,000; in the data active = inhibition mostly above about 28%, no sharp cut-off; inactive = mostly below about 43%; note: 0% is about no effect
Pf growth 96h: inhibits malaria parasite growth, 96 h; P. falciparum luciferase reporter growth, 96 h; Potency, µM (series often up to 28.7 µM), inactives show top-dose activity change, negative = inhibition, usual class: inhibitors; hit rate 6.9% among 320,000; AID 504834; note: potency is the fitted concentration of half-maximal effect; % is set by controls: 0 for no effect and ±100 for the full control effect
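Readout is luminescence from an integrated firefly luciferase in P. falciparum. Red cells, 2% hematocrit and 0.05% parasitemia final, were cultured with compound through two parasite generations (96 hours) at 37 C, 5% CO2.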
HCV inh: inhibitors of hepatitis C virus infection | Huh7.5.1 HCVcc-Cre infection, luciferase reporter, 44 h | hit rate 3.4% among 340,000 | Potency, µM (doses to about 41.8 µM), for the others: at the top dose activity change, negative = inhibition, hits mostly inhibitors | AID 651820; note: potency is the fitted concentration of half-maximal effect; % is set by controls: 0 for no effect and ±100 for the full control effect
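A cell-based infection assay in which seeded cells (1,000 per well) receive test compound after 4 h, are inoculated with HCVcc-Cre at approximately 0.5 moi, and are incubated 44 h before luminescence detection.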
Pf growth 48h: P. falciparum growth inhibition at 48 hours (one generation); P. falciparum luciferase growth in erythrocytes, 48 h; Potency, µM (highest dose often 28.7 µM), without a hit: top-dose activity change, negative = inhibition, usual class: inhibitors; hit rate 5.9% among 310,000; note: potency is the fitted concentration of half-maximal effect; % is set by controls: 0 for no effect and ±100 for the full control effect
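Luciferase-expressing parasites in RBCs, 2% Hct / 0.1% parasitemia final; RPMI 1640 + 0.5% Albumax; 37 C, 5% CO2, one generation; luminescence read-out, lower signal = inhibition.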
AMA1 RON2 block: AMA1-RON2 (P. falciparum) interaction inhibition. AlphaScreen AMA1-biotinylated RON2 peptide binding. Potency, µM (series often up to 58.2 µM), for inactives: at the highest dose activity change, negative = inhibition, actives largely listed as inhibitors. hit rate 0.2% among 360,000. AID 720542;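 note: potency is the fitted concentration of half-maximal effect; 0% = vehicle wells and -100% = peptide control; nearly all actives have a fitted effect of over 45% in size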
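AMA1 (3D7) with his tag at 25 nM final met compounds first, then biotinylated RON2 peptide at 25 nM; detection used donor plus acceptor beads, 10 µg/mL apiece, read by AlphaScreen after 30 min at room temperature.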
Cycloheximide cs: counter-screen hit for Shiga toxin inhibitors, cycloheximide. max response, %. AID 2314. cell reporter, cycloheximide protein synthesis inhibition counterscreen. hit rate 12% among 300,000; in the data active = max response mostly above about 13%, no sharp cut-off; inactive = mostly below about 14%; note: read at 38.3 µM for the half of the compounds with a filed dose; 0% is about no effect
* = called active by the depositor; ? = inconclusive; nt = no result shown; [ ] = another dose, or the depositor's remark. Unless noted, calls come from the whole dose curve; as a rule, active = well fitted curve in the direction sought with a large enough effect; inconclusive = small, poorly fitted or top-dose-only effect, or another doubt; inactive = no such curve, though single readings can be large; an effect the other way counts as inactive or inconclusive.

SMILES	Shiga toxin inh	Pf growth 96h	HCV inh	Pf growth 48h	AMA1 RON2 block	Cycloheximide cs
COc1ccc(N2C(=O)CN(Cc3ccc(OC)c(OC)c3)C2=S)cc1	-9.2	?	?	-8.7%	-2.8%	-5.6
O=C(CCn1c(=O)oc2ccccc21)Nc1ccccc1	13.3	-14.4%	8.7%	24.2%	-9.4%	-6.8
O=C(OCc1ccc([N+](=O)[O-])cc1)c1cc(=O)c2ccccc2o1	26.0	73.1%	2.5%	50.3%	1.4%	9.7*
C#CCOCCOCCOCCNc1nc(N2CCN(C(=O)[C@H](Cc3cc4ccccc4[nH]3)n3cc([C@@H](N)Cc4ccc(O)cc4)nn3)CC2)nc(N2CCN(C(=O)[C@H](Cc3cc4ccccc4[nH]3)n3cc([C@@H](N)CC(C)C)nn3)CC2)n1	-1.2	10.4µM*	43.0%	13.1µM*	?	-2.5
Cc1nc2ccc(NC(=O)c3cc(S(=O)(=O)N4CCOCC4)ccc3C)cc2s1	-1.5	9.28µM*	?	nt	-5.7%	2.7
NS(=O)(=O)c1cccc(NC(=S)NC(=O)C23CC4CC(CC(C4)C2)C3)c1	66.0*	44.3%	5.7%	7.3%	14.9%	23.1*
CN(CC(=O)Nc1ccc(Cl)c(C(F)(F)F)c1)C(=O)Cc1ccsc1	nt	0.0%	?	?	-9.3%	nt
CCOC(=O)c1sc(NC(=O)c2cccc(S(=O)(=O)N3CCc4ccccc43)c2)c(C#N)c1C	-7.6	17.9%	10µM*	?	-3.9%	-0.8
COc1ccc(C2(c3ccc(OC)cc3)NC(=O)N(CC(=O)N(C)c3ccccc3)C2=O)cc1	72.5*	-34.4%	-21.9%	32.0%	-6.7%	51.5*
CCOC(=O)C1(CCCc2ccccc2)CCN(C(=O)c2ocnc2C)CC1	-1.2	2.2%	-16.4%	?	7.3%	7.5
CCOC(=O)C1(CC2CC2)CCN(C(=O)c2ocnc2C)CC1	75.7*	-1.0%	8.9%	12.6%	6.4%	43.5*
CC1CCN(S(=O)(=O)c2ccc(C(=O)Nc3ccccn3)cc2)CC1	nt	?	?	?	2.9%	nt
O=C(NCc1cccc(Cl)c1)C1Cc2c(-c3ccccc3)ccnc2O1 (stereo unspecified)	nt	nt	nt	nt	0.7%	nt
Cc1ccccc1CNC(=O)c1cc(COc2ccc(F)cc2F)on1	-1.6	17.8%	7.9%	39.7%	13.7%	-2.2
COC(=O)c1nc2nc(C)cc(C(F)(F)F)n2n1	-37.4	11.7µM*	21.9%	0.6%	1.0%	-11.9
CC(C)c1ccc(CC(=O)N2CCC2(C)C(=O)NCCC#N)cc1 (stereo unspecified)	nt	nt	nt	nt	0.3%	nt
COc1cnc(-c2ccccn2)nc1Sc1ccccc1Cl	-4.6	?	?	?	13.7%	-2.4
O=C(Nc1ccc(N2CCCCC2)c(C(=O)O)c1)c1ccco1	15.1	?	0.5%	36.0%	-11.9%	7.5
C1=C(CCNc2ncnc3nc[nH]c23)CCCC1	38.5*	?	10µM*	?	9.8%	36.7*
COc1ccc(C(=O)Nc2cccc(C(=O)NCc3ccccc3)c2)cc1	16.5	37.4%	?	2.7%	-4.4%	17.9
COc1ccc(NC(=O)CSc2nnc(CNC(=O)COc3ccc(Cl)cc3)o2)c(OC)c1	-5.0	9.28µM*	-13.0%	13.1µM*	-13.0%	-2.6
Cc1cc(Cl)ccc1OCC(=O)NCC(c1cccs1)N1CCOCC1 (stereo unspecified)	nt	?	10µM*	13.1µM*	-4.4%	nt
O=C(NCc1ccccn1)c1cccc(S(=O)(=O)NCc2ccccc2)c1	nt	-4.7%	?	-24.3%	36.6%	nt
O=C(NCCc1ccncc1)Nc1ccc(Cl)cc1	17.9	nt	11.4%	-2.5%	0.1%	1.5
Cc1ccc(C)c(S(=O)(=O)N2CCN(C(=O)[C@H](C)N3C(=O)C4CC=CCC4C3=O)CC2)c1 (stereo partly specified)	nt	?	-8.5%	?	-0.9%	nt
SMILES	Shiga toxin inh	Pf growth 96h	HCV inh	Pf growth 48h	AMA1 RON2 block	Cycloheximide cs
Cc1cc2occ(CC(=O)NC3=NCCS3)c2cc1C(C)C	-4.0	-12.1%	?	-27.7%	45.7%	-9.9
O=C(Cc1ccccc1F)Nc1ccccc1-c1ccccc1	69.5*	44.4%	-10.4%	9.1%	3.1%	27.5*
CC1CCCC(NC(=O)CN2C(=O)NC(C)(c3cc(F)ccc3F)C2=O)C1C (stereo unspecified)	nt	nt	-2.3%	nt	-9.1%	nt
CCOc1ccc(C2C(C(=O)c3cccs3)=C(O)C(=O)N2Cc2cccnc2)cc1OC (stereo unspecified)	59.8*	-6.5%	3.7%	14.4%	-14.9%	34.1*
Nn1c(SCc2ccc(Br)cc2)nnc1-c1ccccn1	-6.4	13.1%	16.4%	8.0%	6.7%	-2.5
O=C(COc1ccc(Cl)cc1)N(c1ccccc1Cl)C1CN2CCC1CC2 (stereo unspecified)	-16.4	?	10µM*	?	-8.5%	-4.1
O=[N+]([O-])c1ccc(N2CCN(C(=S)Nc3ccccc3)CC2)cc1	-10.8	-14.6%	28.4%	2.08µM*	3.6%	-1.8
CC1CCN(C2=C(NS(=O)(=O)c3ccc(Cl)cc3)C(=O)c3ccccc3C2=O)CC1	84.6*	1.47µM*	2.3%	7.38µM*	?	22.5*
O=C1c2cccc3cccc(c23)C(=O)N1CCN1CCN(CC(O)COCc2ccc(Cl)cc2)CC1 (stereo unspecified)	-8.6	?	11.2µM*	?	?	-0.4
COc1cccc(C(=O)NN2CC(O)=C(c3nc4ccccc4s3)C2=N)c1	-12.6	1.4%	-12.3%	-45.7%[5.75 µM]	25.1%	-2.3
